Screen size: about 9,900 compounds; about 90 (0.9%) were called active. Inconclusive results (about 2%) are left out. What follows is part of a selection rich in actives, with near analogues and random picks from the rest. Unmarked numbers belong to inactive results.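 The calls were made as follows: active = mean normalized replicate activity at least 50 and at least half of replicates each reaching 50; inconclusive = only one of the two criteria met; inactive = neither criterion met.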

The test is described as follows: YAP1 pathway inhibitors via CTGF transcript, primary screen, DLD1 colon cancer cells, RT-qPCR, single point (AID 743449).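 Also: 0% = neutral control wells and 100% = dasatinib control wells; higher means stronger suppression of CTGF expression like dasatinib.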 The conditions noted are these: DLD1 CTGF mRNA qPCR, 24 h; at 12.5 µM; stronger effect = higher value. (In general: In qPCR the cycle at which signal appears reflects the starting amount.)
In the case of `CN1C(=O)c2cc(NC(=O)Cc3cccs3)ccc2OC[C@H]2O[C@@H](CC(=O)NCCc3ccncc3)CC[C@@H]21`, the inhibition was -83.9%. `O=S(=O)(Cc1ccccc1)N1CC2(C1)[C@H](c1ccccc1)[C@H](CO)N2CC1CCCC1`: the inhibition is 63.5% (active). On to `C[C@H]1CN([C@@H](C)CO)C(=O)c2ccccc2-c2ccccc2CO[C@@H]1CN(C)S(=O)(=O)c1cn(C)cn1`, for which the inhibition is -12.7%. Consider `Cc1noc(C)c1S(=O)(=O)N(C)C[C@H]1OCCCC[C@@H](C)Oc2ccc(NC(=O)CCC(F)(F)F)cc2C(=O)N([C@@H](C)CO)C[C@H]1C`, for which the inhibition is -10.5%. `CN1C(=O)c2cc(NC(=O)Cc3cccs3)ccc2OC[C@H]2O[C@H](CC(=O)NCCc3ccncc3)CC[C@@H]21`: the inhibition is -70.9%. Take `O=C(C[C@H]1CC[C@H]2[C@@H](COC[C@@H](O)CN2C(=O)Nc2ccccc2)O1)NCc1ccccc1F`: the inhibition was 8.8%. Consider `C[C@@H]1CN([C@H](C)CO)C(=O)c2ccccc2-c2ccccc2CO[C@@H]1CN(C)Cc1cccnc1`, for which the inhibition is -8.82%. In the case of `COc1cccc(-c2ccc([C@@H]3[C@@H](C#N)N(C(=O)Cc4ccncc4)[C@@H]3CO)cc2)c1`, the inhibition was 50.4% (active). Regarding `C[C@@H]1CN([C@@H](C)CO)C(=O)c2c(c3ccccc3n2C)-c2ccccc2CO[C@@H]1CN(C)Cc1cccc(C(F)(F)F)c1`, the inhibition is -39%. For the molecule `C[C@@H]1CN([C@@H](C)CO)C(=O)c2ccccc2-c2ccccc2CO[C@@H]1CN(C)Cc1cccc2c1OCCCO2`, the inhibition was 14.7%. Consider `C[C@H]1CN([C@@H](C)CO)C(=O)c2ccccc2-c2ccccc2CO[C@H]1CN(C)Cc1ccccc1C(F)(F)F`, for which the inhibition was 12.5%. `COc1ccc(-c2ccc([C@@H]3[C@@H](CO)N4C(=O)CN(C(=O)Cc5ccccn5)C[C@@H]34)cc2)cc1`: the inhibition was 16.8%. With `Cc1ccc(S(=O)(=O)N2CC[C@@H]3[C@@H](CO)Nc4ccc(-c5cccc(C(=O)N(C)C)c5)cc4[C@@H]32)cc1`, the inhibition is 4.93%. In the case of `C[C@H]1CN([C@@H](C)CO)C(=O)c2ccccc2-c2ccccc2CO[C@@H]1CN(C)C(=O)[C@H](Cc1ccccc1)N(C)C`, the inhibition was -17.8%. For the molecule `CCCNC(=O)N1[C@H](C#N)[C@H](c2ccc(C#Cc3cccc(F)c3)cc2)[C@H]1CO`, the inhibition is 12.2%. Take `COc1ccccc1-c1ccc2c(c1)[C@H]1[C@H](CCN1S(=O)(=O)c1ccc(C)cc1)[C@@H](CO)N2`: the inhibition was 17.3%. As for `CC(C)(C)S(=O)N1Cc2cc(C(=O)NCc3ccc(Oc4ccccc4)cc3)nc(-c3cccc(-c4cccc(F)c4)c3)c2[C@@H]1CCO` (stereo partly drawn), the inhibition is 9.98%. For the molecule `C[C@H]1CC=CC[C@H](c2ccc(F)cc2)NC(=O)[C@@H](Cc2ccccc2)N(C)C(=O)c2ccccc2O1` (mixture of isomers), the inhibition is -32.9%.

On to `COc1ccc(S(=O)(=O)N(C)C[C@@H]2Oc3c(NC(=O)c4nc5ccccc5s4)cccc3C(=O)N([C@@H](C)CO)C[C@@H]2C)cc1`, for which the inhibition was 34.9%. As for `O=C(NCC1CC1)[C@H]1[C@H](CO)[C@H]2Cn3c(ccc(-c4cccnc4)c3=O)[C@H]2N1Cc1cocn1`, the inhibition is -2.27%. Consider `CN1C(=O)c2cc(NS(=O)(=O)c3ccccc3F)ccc2OC[C@@H]2O[C@@H](CC(=O)NC3Cc4ccccc4C3)CC[C@@H]21`, for which the inhibition was 108% (active). Regarding `CCS(=O)(=O)Nc1ccc2c(c1)C(=O)N(C)[C@H]1CC[C@@H](CC(=O)N3CCN(C)CC3)O[C@H]1CO2`, the inhibition was 15.7%. Consider `Cc1cccc(-c2ccc([C@H]3[C@@H](CO)N4CCCCN(S(=O)(=O)c5ccccc5F)C[C@@H]34)cc2)c1`, for which the inhibition was -8.63%. Take `C[C@H](CO)N1C[C@H](C)[C@@H](CN(C)S(C)(=O)=O)Oc2ncc(-c3ccc(F)cc3)cc2C1=O`: the inhibition was 15.8%. For the molecule `COCC(=O)N1CC[C@@H]2[C@H](CO)Nc3ccc(C#Cc4ccc(F)cc4)cc3[C@@H]21`, the inhibition was 51.2% (active).

Regarding `C[C@H](CO)N1C[C@H](C)[C@H](CN(C)C(=O)Nc2ccc(-c3cccs3)cc2)OCc2cnnn2CCCC1=O`, the inhibition was 13.8%. Take `CCS(=O)(=O)N1CC(=O)N2[C@H](CO)[C@@H](c3ccc(C4=CCCCC4)cc3)[C@@H]2C1`: the inhibition is 0.977%.

For the molecule `COc1cccc(NC(=O)N[C@H]2CC[C@@H](CC(=O)N3CCN(C)CC3)O[C@@H]2CO)c1`, the inhibition is -6.95%.

Consider `O=C([C@@H]1[C@@H](CO)[C@@H]2Cn3c(ccc(-c4ccc(F)cc4)c3=O)[C@@H]2N1Cc1cocn1)N1CCCCC1`, for which the inhibition was -1.91%. As for `COc1ccc(S(=O)(=O)N(C)C[C@@H]2Oc3c(NC(=O)c4nc5ccccc5s4)cccc3C(=O)N([C@H](C)CO)C[C@H]2C)cc1`, the inhibition is 9.74%. Take `C[C@@H]1CN([C@H](C)CO)S(=O)(=O)c2ccc(C#Cc3cccc(F)c3)cc2O[C@@H]1CN(C)S(=O)(=O)c1cn(C)cn1`: the inhibition is 72.6% (active). As for `O=C(Nc1ccccc1)[C@H]1[C@H](CO)[C@H]2Cn3c(cccc3=O)[C@@H]1N2C(=O)c1ccc(F)cc1`, the inhibition was 11.4%. Regarding `C[C@@H]1CN([C@@H](C)CO)S(=O)(=O)c2ccc(C#Cc3cccc(F)c3)cc2O[C@@H]1CN(C)S(=O)(=O)c1cn(C)cn1`, the inhibition was 40.9%. Turning to `COc1ccccc1C(=O)Nc1ccc2c(c1)C(=O)N(C)C[C@@H](OC)[C@@H](C)CN(C(C)=O)[C@@H](C)CO2`, the inhibition is -6.31%.

`CO[C@H]1CN(C)C(=O)c2cc(NC(=O)Nc3ccccc3F)ccc2OC[C@H](C)N(CCC(F)(F)F)C[C@@H]1C`: the inhibition is 65.1% (active). Consider `CC(C)N(C[C@H]1N[C@H](CO)[C@H]1c1ccccc1)S(=O)(=O)c1ccccc1`, for which the inhibition is -1.38%. As for `CN1C(=O)c2cc(NC(=O)c3cccc(Cl)c3)ccc2OC[C@H]2O[C@H](CC(=O)NC3CCCCC3)CC[C@H]21`, the inhibition is -12.4%. Consider `COc1cccc(S(=O)(=O)N[C@H]2CC[C@H](CC(=O)NC3Cc4ccccc4C3)O[C@H]2CO)c1`, for which the inhibition is 3.79%.

For `C[C@@H]1CN([C@H](C)CO)C(=O)CCCn2nncc2CO[C@@H]1CN(C)C(=O)c1cc(-c2ccccc2)on1`, the inhibition is 66% (active). As for `CCCN1C[C@H](C)[C@@H](OC)CN(C)C(=O)c2cc(NS(=O)(=O)c3ccccc3)ccc2OC[C@H]1C`, the inhibition was 2.69%.

Turning to `CCCNC(=O)N1[C@@H](C#N)[C@@H](c2ccc(C#Cc3cccc(F)c3)cc2)[C@@H]1CO`, the inhibition was 40.6%. In the case of `C[C@@H]1CN([C@@H](C)CO)C(=O)c2cc(NC(=O)Nc3ccccc3)ccc2O[C@@H](C)CCCCO[C@@H]1CN(C)C(=O)Nc1ccccc1`, the inhibition was 62.7% (active). In the case of `COc1ccccc1CN1[C@@H]2c3ccc(C4=CCCC4)c(=O)n3C[C@H]1[C@H](CO)[C@H]2C(=O)N(C)C`, the inhibition is 2.56%. Consider `COc1ccc([C@@H]2C/C=C\C[C@@H](c3ccc4c(c3)OCO4)NC(=O)[C@H](c3ccccc3)CC(=O)N2)c(OC)c1`, for which the inhibition is 31%. Consider `CC(=O)N1CCCCN2[C@@H](CO)[C@@H](c3ccc(-c4ccccc4)cc3)[C@@H]2C1`, for which the inhibition is -12.5%.

`CO[C@@H]1CN(C)C(=O)c2cc(NS(=O)(=O)c3cccc(Cl)c3)ccc2OC[C@H](C)NC[C@@H]1C`: the inhibition is 4.93%.

For the molecule `C[C@H]1CN([C@@H](C)CO)C(=O)Cc2cc(NC(=O)C3CCCCC3)ccc2O[C@H]1CN(C)Cc1ccc(Cl)c(Cl)c1`, the inhibition was 35.6%.

As for `CC(C)[C@@H]1CC=CC[C@H](C)Oc2ccccc2C(=O)N(C)[C@@H](Cc2ccccc2)C(=O)N1` (mixture of isomers), the inhibition is 15.6%.

Broadly, the inhibition is the drop in the measured response relative to a control, in per cent.

(Values after PubChem BioAssay AID743449 (Broad Institute, 2014).)
